For 98 compounds, Potency results are on record in PubChem BioAssay AID504339 (National Center for Advancing Translational Sciences (NCATS), 2011).

Among all 390,000 compounds or so, about 17,000 (4.4%) were called active. Inconclusive results (about 8%) are left out. Calls follow the shape of the dose curve; as a rule, active = well fitted inhibition curve with a large enough effect; inconclusive = small, poorly fitted or top-dose-only effect; inactive = no such curve, though single readings can be large or run the other way. What follows is part of a selection rich in actives, with near analogues and random picks from the rest. Entries that show only a call come without a potency.
Potency is read from the fitted curve at half-maximal effect.

In this test the target is Lysine-specific demethylase 4A (Homo sapiens) (UniProt O75164). Description: qHTS Assay for Inhibitors of JMJD2A-Tudor Domain. Also: nearly all actives have a fitted effect of over 50% in size. The note with it: AlphaScreen JMJD2A-Tudor / H3K4me3 peptide binding; series mostly up to 114 µM. In general terms: qHTS replaces the single test concentration by a dilution series.
Sequence of Lysine-specific demethylase 4A (Homo sapiens) (O75164 whole entry, looked up, the tested form may be a part): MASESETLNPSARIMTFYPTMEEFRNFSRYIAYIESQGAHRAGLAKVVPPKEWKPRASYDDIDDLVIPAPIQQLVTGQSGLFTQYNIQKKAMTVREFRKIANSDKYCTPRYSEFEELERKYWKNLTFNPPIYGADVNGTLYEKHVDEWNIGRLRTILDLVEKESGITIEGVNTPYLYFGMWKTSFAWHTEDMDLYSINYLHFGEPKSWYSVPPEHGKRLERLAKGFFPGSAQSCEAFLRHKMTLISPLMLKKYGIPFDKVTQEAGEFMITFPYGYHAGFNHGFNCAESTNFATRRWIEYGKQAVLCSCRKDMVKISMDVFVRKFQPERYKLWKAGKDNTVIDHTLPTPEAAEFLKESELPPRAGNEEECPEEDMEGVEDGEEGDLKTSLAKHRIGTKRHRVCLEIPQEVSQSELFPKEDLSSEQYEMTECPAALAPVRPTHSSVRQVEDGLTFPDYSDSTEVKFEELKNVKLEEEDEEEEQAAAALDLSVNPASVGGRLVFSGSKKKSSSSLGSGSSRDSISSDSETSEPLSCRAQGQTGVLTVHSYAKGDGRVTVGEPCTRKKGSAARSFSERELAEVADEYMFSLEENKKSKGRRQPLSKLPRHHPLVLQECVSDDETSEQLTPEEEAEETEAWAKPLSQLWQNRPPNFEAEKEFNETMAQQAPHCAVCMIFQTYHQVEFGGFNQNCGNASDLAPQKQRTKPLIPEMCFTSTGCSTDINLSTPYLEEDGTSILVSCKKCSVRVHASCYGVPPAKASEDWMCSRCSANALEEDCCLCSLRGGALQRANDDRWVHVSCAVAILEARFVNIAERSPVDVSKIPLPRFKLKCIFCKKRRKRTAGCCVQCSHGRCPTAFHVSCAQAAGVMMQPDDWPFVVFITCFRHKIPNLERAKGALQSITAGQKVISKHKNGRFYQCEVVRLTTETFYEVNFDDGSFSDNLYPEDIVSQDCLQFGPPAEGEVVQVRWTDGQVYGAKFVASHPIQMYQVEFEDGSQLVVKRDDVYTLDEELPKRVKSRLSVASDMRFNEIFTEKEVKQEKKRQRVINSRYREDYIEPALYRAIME
As for `CC(C)c1ccc(C2C(C#N)=C(N)Oc3c2oc(CO)cc3=O)cc1` (stereo not drawn), the Potency entry is “inactive”.

Consider `CC[C@H](C)[C@@H](C(=O)N1CCNCC1)n1cc([C@@H](N)Cc2ccc(O)cc2)nn1`, for which the Potency result was “inactive”.

As for `COc1ccccc1NC(=O)Nc1nnc(Cc2ccc(F)cc2)s1`, the Potency entry was “inactive”.

On to `CCn1c(C)c(C)c2cc(C(=O)NCCc3cc(OC)ccc3OC)ccc21`, for which the Potency is 35.5 µM (active).

Turning to `Cc1c(C)n2c(SCC(=O)N3CCCC3)nnc2[nH]c1=O`, the Potency result is “inactive”.

In the case of `CCC1=Nc2cc(C(=O)NCC(C)c3ccccc3)ccc2Sc2ccc(C)cc21` (stereo not drawn), the Potency result was “inactive”.

Consider `COc1cccc(-n2ccn(CC(=O)NCc3ccc(C)cc3)c(=O)c2=O)c1`, for which the Potency result is “inactive”.

Regarding `Cc1nc2ccccn2c(=O)c1NC(=O)c1c(F)cccc1F`, the Potency entry was “inactive”.

On to `CCNCCC(=O)N1c2ccccc2Sc2ccc(NC(=O)OCC)cc21`, for which the Potency entry was “inactive”.

With `O=C(CSc1nc2nccnc2c(=O)n1CCc1c[nH]c2ccccc12)Nc1ccccc1F`, the Potency entry was “inactive”.

In the case of `CCOC(=O)C1C(=O)NCC1c1ccccc1` (stereo not drawn), the Potency entry is “inactive”.

Consider `Cc1ccc(-c2cc(-c3coc4ccccc4c3=O)c3c(n2)-c2cc(Cl)ccc2OC3)cc1`, for which the Potency entry is “inactive”.

On to `CCCCC(=O)OC1=CN(Cc2ccccc2)S(=O)(=O)c2ccccc21`, for which the Potency entry is “inactive”.

Regarding `COc1ccc(C(=O)CCc2ccccc2O)c(OC)c1`, the Potency result was “inactive”.

Take `COc1ccc(-n2c(SCC(=O)Nc3ccc(Cl)c(C)c3)nc3n[nH]c(C)c3c2=N)cc1`: the Potency entry was “inactive”.

On to `O=C(CN1C(=O)S/C(=C\c2ccccc2F)C1=O)NCCCn1ccnc1`, for which the Potency result was “inactive”.

Regarding `CCc1cccc(-n2nnc(-c3nsc(NC(=O)c4ccc(C)cc4)n3)c2C)c1`, the Potency result was “inactive”.

`CCn1cc2nc(SCc3cccc(F)c3)n(CCc3ccccc3)c(=O)c2n1`: the Potency entry was “inactive”.

Regarding `CC(=O)c1nn(-c2ccc(OC(F)(F)F)cc2)nc1Nc1ccccc1`, the Potency entry is “inactive”.

`CCCOc1cccc(C(=O)Nc2cccc(NC(=O)c3ccc(C(C)(C)C)cc3)c2)c1`: the Potency entry is “inactive”.

On to `Cc1ccc2c(=O)c(C(=O)c3ccc(F)cc3)cn(CC(=O)NC3CCCCC3)c2n1`, for which the Potency result was “inactive”.

Take `CC(C)(C)C1CCc2c(sc(NC(=O)c3ccccc3F)c2C(=O)N2CCCCC2)C1` (stereo not drawn): the Potency result is “inactive”.

As to `COc1cc(C(=O)NCC(c2ccc(Cl)cc2)N2CCOCC2)cc(OC)c1OC` (stereo not drawn), the Potency entry is “inactive”.

For `Cc1ccc2cccc(NC(=O)c3ccc(OC(C)C)cc3)c2n1`, the Potency entry was “inactive”.

On to `O=C(CN1CCCCCC1)NCCN1C(=O)S/C(=C\c2ccccc2Cl)C1=O`, for which the Potency entry is “inactive”.

For the compound `S=c1[nH]nc(-c2cc(-c3ccccc3)n[nH]2)n1/N=C/c1c2ccccc2cc2ccccc12`, the Potency was 39.8 µM (active).

Take `COc1cccc(C(=O)NC(=O)Nc2ccc(-c3cc(C(F)(F)F)nn3-c3ccccc3)cc2)c1`: the Potency result was “inactive”.

For `Cc1cccc(C(C)C)c1NC(=O)C(NS(=O)(=O)c1cccc2nsnc12)c1ccccc1` (stereo not drawn), the Potency result was “inactive”.

As for `Cc1ccc(N2CCN(C(=O)c3cccs3)CC2)c(C)c1`, the Potency entry is “inactive”.

Turning to `Cc1cccc(NC(=O)CSc2nc3c(oc4ccccc43)c(=O)n2-c2ccc(F)cc2)c1`, the Potency result is “inactive”.

For the compound `Cc1c(Cl)cccc1NC(=O)Cn1cc(C(=O)c2cccs2)c2ccccc21`, the Potency entry was “inactive”.

For the compound `O=C(Nc1ccc(S(=O)(=O)N2CCCCC2)cc1)C1CC(=O)N(c2ccc(F)cc2)C1` (stereo not drawn), the Potency result is “inactive”.

As for `CC(=O)Nc1ccc(NS(=O)(=O)c2ccc3c(c2)NC(=O)CC(=O)N3)cc1`, the Potency result is “inactive”.

Consider `O=C(CCC(=O)N/N=C/c1ccc(Br)o1)N/N=C/c1ccc(Br)o1`, for which the Potency entry is “inactive”.

For `Cc1ccc(C)c(Cn2c(C(=O)O)c(CNCc3cccs3)c3ccccc32)c1`, the Potency entry is “inactive”.

In the case of `COc1ccc(N2CCN(C(=O)C3CCN(S(=O)(=O)c4ccc(C)cc4)CC3)CC2)cc1`, the Potency is 39.8 µM (active).

As for `Cc1ccc(-n2nc(C)c3c(C)cc(=O)n(CC(=O)Nc4ccc(C(C)C)cc4)c32)cc1`, the Potency entry was “inactive”.

Consider `O=C(Nc1nnc(-c2ccco2)o1)c1ccc(S(=O)(=O)N2CCOCC2)cc1`, for which the Potency was 79.4 µM (active).

Regarding `COc1ccc(Cn2c(=O)c3oc4ccccc4c3n(CC(=O)Nc3ccc(F)cc3F)c2=O)cc1`, the Potency result is “inactive”.

For the compound `Cc1ccc(NC(=O)CN2c3ccccc3S(=O)(=O)c3ccccc32)cc1F`, the Potency result is “inactive”.

For the compound `O=C(Cn1cc(SCc2ccccc2)c2ccccc21)N1CCCCC1`, the Potency result was “inactive”.

`Cc1ccc(S(=O)(=O)n2nc(-c3ccc(Cl)cc3)nc2NCc2ccccc2)cc1`: the Potency result is “inactive”.

Regarding `COc1cccc2sc(NNC(=O)c3nc4ccccc4s3)nc12`, the Potency is 50.1 µM (active).

Take `CCOC(=O)c1c(NC(=O)CSc2nnc(Cc3csc(N)n3)n2C)sc(C)c1C`: the Potency was 39.8 µM (active).

Take `O=[N+]([O-])c1ccccc1Nc1ccc(O)cc1`: the Potency was 63.1 µM (active).

Regarding `CCc1ccc(S(=O)(=O)Nc2cc3c(C(=O)OCc4ccccc4)c(C)oc3c3ccccc23)cc1`, the Potency entry is “inactive”.

In the case of `CC(=O)Nc1cccc(OCC(=O)/C=C2\N(C)c3ccccc3C2(C)C)c1`, the Potency result was “inactive”.

Take `COc1ccc(N2CCC(CNC(=S)Nc3c(C)cccc3C)C2)cc1` (stereo not drawn): the Potency is 39.8 µM (active).

With `O=C1C[C@@H](c2ccc3ccccc3c2)N1S(=O)(=O)c1ccccc1[N+](=O)[O-]`, the Potency entry was “inactive”.

On to `Fc1ccccc1Oc1ncnc2c1oc1ccccc12`, for which the Potency result is “inactive”.

Regarding `CC(C)=CCc1ccc(O)c(=O)cc1C(C)C`, the Potency is 56.2 µM (active).

As to `COc1cccc2c1C(=O)c1c(O)c3c(c(O)c1C2=O)CC(O)(C(C)=NNC(=O)c1ccc(Cl)c(Cl)c1)CC3OC1CC(N)C(O)C(C)O1` (stereo not drawn), the Potency is 50.1 µM (active).

With `CCN(CC)CCn1c2c(c(SCC(=O)Nc3nc4ccccc4s3)nc1=O)CCCC2`, the Potency entry is “inactive”.

Consider `COc1ccc(CNc2nc(-c3ccc(Cl)cc3)cc(C(F)(F)F)n2)cc1`, for which the Potency result is “inactive”.

For `CCN(Cc1ccccc1)S(=O)(=O)c1ccc2c(c1)CCCN2C(C)=O`, the Potency entry was “inactive”.

Consider `Cc1cccnc1NC(=O)CSc1nnc(COc2ccc(C(C)C)cc2)n1C`, for which the Potency entry is “inactive”.

On to `O=C(Nc1nnc(Cc2ccccc2)s1)c1cnccn1`, for which the Potency was 50.1 µM (active).

As to `Cc1ccc(C(=O)N2c3ncnn3C3(CCCCC3)[C@@H]3CCCC[C@@H]32)cc1`, the Potency entry is “inactive”.

Consider `CCOc1ccccc1NC(=O)CN1CCCN(Cc2cccc(Cl)c2)S1(=O)=O`, for which the Potency result was “inactive”.

In the case of `COc1ccc(/C=C(\C#N)C(=O)NCCCn2ccnc2)cc1`, the Potency result was “inactive”.

Regarding `COc1ccc(OC)c(-c2csc(-c3c(N)c(C(=O)c4ccccc4)n4ccccc34)n2)c1`, the Potency result was “inactive”.

On to `C=CC(=O)Nc1ccc(Nc2ccnc(Nc3ccc(N4CCN(C)CC4)cc3)n2)cc1`, for which the Potency was 31.6 µM (active).

With `Cc1cccc(N2CCN(C(=O)c3cnc(N4CCCC4)nc3C)CC2)c1C`, the Potency result is “inactive”.

As to `CCOc1ccc(CCNC(=O)c2csc3c2CCCCC3)cc1`, the Potency entry was “inactive”.

As to `CCc1cc(C(=O)c2ccc(OC)cc2)c(NC(=O)CN2CCN(C)CC2)s1`, the Potency entry is “inactive”.

On to `Cc1ccc(NC(=O)CSc2nc3c([nH]c4ccccc43)c(=O)n2-c2ccccc2)c(C)c1`, for which the Potency entry is “inactive”.

For `Cc1cccn2c(=O)c3cc(C(=O)NC(C)c4ccccc4)c(=N)n(CCCO)c3nc12` (stereo not drawn), the Potency entry is “inactive”.

For the compound `CCOc1ccccc1/C=N/NC(=O)CNC(=O)COc1ccccc1`, the Potency entry was “inactive”.

Take `COc1cc(C(=O)Nc2ccc(OCc3cc(=O)n4ccc(C)cc4n3)cc2)cc(OC)c1OC`: the Potency result was “inactive”.

Take `COc1ccc(-n2c(C)cc(C(=O)CSc3nnc(-c4cccs4)o3)c2C)cc1`: the Potency was 56.2 µM (active).

Regarding `C/C(=N\N(C)C)c1ccc(OCCOc2ccc([N+](=O)[O-])cc2)cc1`, the Potency is 44.7 µM (active).

Regarding `CSc1ncc(C(=O)NCc2ccccc2Cl)c(C(F)(F)F)n1`, the Potency entry is “inactive”.

For the compound `COc1cccc(CNS(=O)(=O)c2ccc3c(c2)CC(C)N3C(=O)C2CCC2)c1` (stereo not drawn), the Potency entry was “inactive”.

Take `Cc1ccc(CNC(=O)C2(C(F)(F)F)C/C(=C\Cc3ccccc3)CCCO2)o1` (stereo not drawn): the Potency result is “inactive”.

Regarding `CCOc1cc(C2C(C(=O)OC(C)C)=C(C)NC3=C2C(=O)CCC3)cc([N+](=O)[O-])c1O` (stereo not drawn), the Potency result was “inactive”.

For the compound `CCOc1ccc(CCNC(=O)Cn2nc(CC)n3c(cc4sc(CC)cc43)c2=O)cc1OCC`, the Potency result was “inactive”.

For the compound `O=C(Nn1cc(C(=O)N2CCN(c3ccccc3F)CC2)c2ccccc2c1=O)c1cnccn1`, the Potency was 25.1 µM (active).

For the compound `CCOc1ccc(CC(=O)NC2CCN(Cc3ccccc3)CC2)cc1`, the Potency entry is “inactive”.

On to `CCCN(C(=O)Cn1cc(S(=O)(=O)N2CCN(c3ccccc3F)CC2)c2ccccc2c1=O)c1cccc(C)c1`, for which the Potency entry is “inactive”.

With `O=S(=O)(c1ccc2c(c1)OCCO2)N1CCN(S(=O)(=O)c2cc(F)ccc2F)CC1`, the Potency result was “inactive”.

Regarding `Cc1onc(-c2ccc(F)cc2F)c1C(=O)Nc1cccc(C(F)(F)F)c1`, the Potency result is “inactive”.

As to `c1ccc2cc(OCCN3CCCC3)ccc2c1`, the Potency is 7.94 µM (active).

As to `COc1c(O)ccc2c1CN1CCc3cc4c(cc3C1C2)OCO4` (stereo not drawn), the Potency was 44.7 µM (active).

Take `CC1CCN(C(=O)c2ccc3c(c2)NC(=O)CN3)CC1`: the Potency result was “inactive”.

Regarding `CC(=O)Nc1ccc(S(=O)(=O)N2CCN(c3ccccc3)CC2)cc1`, the Potency result is “inactive”.

As for `CCOc1ccccc1C(=O)NCC(c1ccc(N(C)C)cc1)N1CCCC1` (stereo not drawn), the Potency entry is “inactive”.

For the compound `Cc1ccc2nc(/C(C#N)=C/c3ccc(-c4ccc(C(=O)OC(C)C)cc4)o3)[nH]c2c1`, the Potency entry is “inactive”.

For `CCCCOCCCNC(=O)c1ccccc1OCC`, the Potency result is “inactive”.

As for `O=C(/C=C/Sc1ncn[nH]1)c1ccc(Cl)cc1`, the Potency was 31.6 µM (active).

Turning to `Cc1cc(C)c(NC(=O)Cn2c(SCC(=O)NCc3ccccc3)nc3ccccc32)c(C)c1`, the Potency entry was “inactive”.

For `Cc1cc(NC(=O)CCC(=O)N(CC(=O)NCC2CCCO2)c2ccccc2)no1` (stereo not drawn), the Potency result was “inactive”.

For the compound `CC(C)(C)c1ccc(CN2C(=O)c3ccccc3S2(=O)=O)cc1`, the Potency result is “inactive”.

For the compound `CN(Cc1ccccc1)C(=O)CCS(=O)(=O)c1cc(Br)cc2c1N(C(=O)C1CC1)CC2`, the Potency entry is “inactive”.

`O=S(=O)(c1ccc(Br)cc1)c1nnn2c1nc(N1CCOCC1)c1sccc12`: the Potency result was “inactive”.

As to `CCC(=O)Nc1ccccc1-c1nc2ccccc2n(CC(=O)Nc2ccc(C)c(C)c2)c1=O`, the Potency entry is “inactive”.

As to `CCN(C(=O)Cn1cnc2sc(C)c(S(=O)(=O)N3CCN(c4ncccn4)CC3)c2c1=O)c1ccccc1F`, the Potency result was “inactive”.

Consider `O=C(CCS(=O)(=O)c1cc(Br)cc2c1N(C(=O)C1CC1)CC2)Nc1ccc(C(F)(F)F)cc1`, for which the Potency result is “inactive”.

On to `CN(C)CCCn1c(=O)n(Cc2ccccc2)c(=O)c2c3c(sc21)CCCCC3`, for which the Potency entry was “inactive”.
